Screens (PubChem)
DUX4 txn inh – blocks DUX4-driven transcriptional activation | 293T-iDUX4 ZSCAN4-Gaussia luciferase reporter, 24 h; stronger effect = lower value | activity change, negative = inhibition, % (test concentration not listed) | 0.8% of 37,000 active | AID 1224904;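 active means mean inhibition of at least 10% in the main channel, exceeding the control channel by a set limit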;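 further: 0% = median of neutral control wells and -100% = median of positive control wells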
Numbers without * were called inactive. The entries come from a sample that favours hits as a whole.

SMILES	DUX4 txn inh
O=C(Cc1ccncc1)N1CCCCN2[C@H](CO)[C@H](c3ccc(C#Cc4ccccc4F)cc3)[C@@H]2C1	-38.5*
O=C(Cc1ccccc1)N1CCCCN2[C@H](CO)[C@@H](c3ccc(C#CC4(O)CCCC4)cc3)[C@@H]2C1	-4.7
COC(=O)[C@@H]1[C@@H](CO)[C@@H]2Cn3c(ccc(-c4ccccc4)c3=O)[C@H]1N2C(=O)c1ccccc1F	8.1
O=C(Cc1ccncc1)N1CCCCN2[C@H](CO)[C@@H](c3ccc(-c4ccncc4)cc3)[C@H]2C1	15.7
CC(=O)N1[C@@H]2Cn3c(ccc(-c4cccc(C(=O)N(C)C)c4)c3=O)[C@H]1[C@@H](C(=O)O)[C@@H]2CO	-4.9
